This passage reports growth results from PubChem BioAssay (NCI).

What all share (assay): NCI-60 one-dose screen, 48 h (100 = growth as untreated, 0 = no growth, -100 = all killed)
One experiment has as its system NCI-H23 lung. Conditions: 10 µM unless noted.
The next experiment relates to NCI-H226 lung. Conditions: 10 µM unless noted.
A further experiment concerns NCI-H322M lung. The conditions noted are these: 10 µM unless noted.
Another experiment deals with HOP-62 NSCLC. The conditions noted are these: 10 µM unless noted.
The test system of the next experiment is NCI-H460 lung. Conditions: 10 µM unless noted.
The test system of a further experiment is 786-0 renal. Conditions: 10 µM unless noted.
The subject of another experiment is COLO 205 colon. Conditions: 10 µM unless noted.
Another experiment relates to DU-145 prostate. The conditions noted are these: 10 µM unless noted.
Another experiment concerns K-562 leukemia. Conditions: 10 µM unless noted.
The next experiment concerns MALME-3M melanoma. Conditions: 10 µM unless noted.
The subject of another experiment is MDA-MB-231 breast. Conditions: 10 µM unless noted.
Another experiment relates to RXF 393 renal. The conditions noted are these: 10 µM unless noted.
A further experiment concerns SF-268 CNS. The conditions noted are these: 10 µM unless noted.
The subject of the next experiment is SF-295 CNS. The conditions noted are these: 10 µM unless noted.
A further experiment deals with SF-539 CNS. The conditions noted are these: 10 µM unless noted.
A further experiment concerns UACC-257 melanoma. The conditions noted are these: 10 µM unless noted.
A further experiment relates to M14 melanoma. Conditions: 10 µM unless noted.
Another experiment relates to HOP-92 NSCLC. Conditions: 10 µM.
A further experiment relates to NCI-H522 lung. Conditions: 10 µM unless noted.
The next experiment deals with A549/ATCC NSCLC. The conditions noted are these: 10 µM unless noted.

Compounds without any hit were thinned out: in the full panel of roughly 83,000, 20% have a hit.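 Step 1: grow cells in 96-well plates. Step 2: add test compound at a single concentration. Step 3: incubate 48 h. Step 4: record percent growth.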 Values without a mark were called inactive. Calls of active or inactive are those of the source. Rule for the calls: active = growth percent below 10; inactive = the rest.

`CC(C)c1ccc(NCc2cn(-c3ccc(C(=O)O)cc3)nc2-c2cc(C(F)(F)F)cc(C(F)(F)F)c2)cc1`: the growth is 83.2% with NCI-H23 lung; 85.8% in the experiment on NCI-H226 lung; 85.1% in the experiment on NCI-H322M lung; 94.9% with HOP-62 NSCLC; 83% with NCI-H460 lung; 90.7% with 786-0 renal. Moreover, the growth with COLO 205 colon is 96.5%; in the experiment with DU-145 prostate, 89.6%; in the experiment on K-562 leukemia it was 79.8%; in the experiment with MALME-3M melanoma it was 71%; in the experiment on MDA-MB-231 breast, 91.8%; in the experiment on RXF 393 renal, 97.2%. Besides, the growth in the experiment with SF-268 CNS was 88.1%; with SF-295 CNS, 98.5%; with SF-539 CNS it was 83.6%; with UACC-257 melanoma, 94.9%; in the experiment with M14 melanoma it was 86%.
As to `CC(=O)N1N=C(c2cccc(-n3cccc3)c2)CC1c1cccc(F)c1` (stereo unspecified), the growth was 82.1% with NCI-H23 lung; 94.5% in the experiment on NCI-H226 lung; 90.3% in the experiment on NCI-H322M lung; 109% with HOP-62 NSCLC; 107% in the experiment with NCI-H460 lung; 102% in the experiment on 786-0 renal. Besides, the growth in the experiment with COLO 205 colon is 104%; in the experiment with DU-145 prostate, 114%; in the experiment with K-562 leukemia it was 99.9%; in the experiment with MALME-3M melanoma, 88.3%; with MDA-MB-231 breast, 94.8%; with RXF 393 renal, 86.1%. The growth in the experiment with SF-268 CNS was 113%; in the experiment on SF-295 CNS it was 107%; in the experiment on SF-539 CNS, 101%; in the experiment with UACC-257 melanoma, 104%; with M14 melanoma, 97.6%.
As for `CCOC(=O)c1c(N)c(C#N)cn1-c1cc(OC)c(OC)c(OC)c1`, the growth in the experiment on NCI-H226 lung was 110%; with NCI-H322M lung it was 101%; in the experiment with HOP-62 NSCLC it was 101%; with NCI-H460 lung, 104%; with HOP-92 NSCLC, 79.1%; in the experiment on NCI-H522 lung, 104%. Besides, the growth in the experiment with A549/ATCC NSCLC is 101%; with 786-0 renal, 103%; in the experiment with COLO 205 colon it was 122%; in the experiment with DU-145 prostate, 110%; in the experiment with K-562 leukemia, 105%; in the experiment with MALME-3M melanoma, 102%. Besides, the growth in the experiment on MDA-MB-231 breast was 100%; in the experiment on RXF 393 renal, 112%; in the experiment on SF-268 CNS, 111%; with SF-295 CNS, 99%; in the experiment on SF-539 CNS it was 92.6%; in the experiment with UACC-257 melanoma, 111%. In addition, in the experiment on M14 melanoma, the growth is 109%.
Regarding `NS(=O)(=O)c1ccc(Nc2nc(SCc3ccccc3)nc3ccccc23)cc1`, the growth in the experiment on NCI-H226 lung is 76.8%; in the experiment on NCI-H322M lung it was 88.7%; in the experiment with HOP-62 NSCLC, 86.2%; in the experiment on NCI-H460 lung, 45.1%; in the experiment with HOP-92 NSCLC it was 55.4%; in the experiment with NCI-H522 lung it was 81.3%. Further, the growth with A549/ATCC NSCLC is 52.6%; in the experiment on 786-0 renal, 40.3%; in the experiment with COLO 205 colon, 79.6%; in the experiment with DU-145 prostate, 61.7%; in the experiment on K-562 leukemia, 14.4%; in the experiment on MALME-3M melanoma, 81.7%. In addition, the growth is 53.9% with MDA-MB-231 breast; 45.5% in the experiment with RXF 393 renal; 73.2% in the experiment on SF-268 CNS; 59.9% in the experiment on SF-295 CNS; 48.8% with SF-539 CNS; 92.8% in the experiment with UACC-257 melanoma. Also, in the experiment on M14 melanoma, the growth is 75%.
Take `NC(N)=Nc1ccc(Oc2cccc(Nc3ccc(Cl)c(C(F)(F)F)c3)c2)cn1`: the growth in the experiment on NCI-H23 lung is -65.6% (active); in the experiment with NCI-H226 lung, -48.8% (active); in the experiment on NCI-H322M lung, -25.9% (active); in the experiment with HOP-62 NSCLC it was -51.2% (active); in the experiment with NCI-H460 lung, -76.2% (active); in the experiment with A549/ATCC NSCLC it was -24.1% (active). Moreover, the growth in the experiment on 786-0 renal was -46.3% (active); in the experiment with COLO 205 colon, -75.9% (active); with DU-145 prostate, -93.4% (active); in the experiment with K-562 leukemia, -43.5% (active); in the experiment on MDA-MB-231 breast, -58.1% (active); in the experiment on RXF 393 renal, -3.9% (active). Further, the growth in the experiment on SF-268 CNS was 17.7%; in the experiment on SF-295 CNS, -84.7% (active); with SF-539 CNS, 15.9%; in the experiment on UACC-257 melanoma, -26.1% (active); in the experiment on M14 melanoma, -62.4% (active).
Take `Fc1ccc(-c2cc3nc(C(Cl)Cl)nc(-c4ccc(F)cc4)n3n2)cc1`: the growth was 79.1% in the experiment with NCI-H226 lung; -30.3% (active) in the experiment on NCI-H322M lung; -27.6% (active) with HOP-62 NSCLC; -52.9% (active) in the experiment with NCI-H460 lung; -3.1% (active) in the experiment with HOP-92 NSCLC; -26.8% (active) with A549/ATCC NSCLC. Also, the growth in the experiment on 786-0 renal is 51.4%; with COLO 205 colon, -70.2% (active); in the experiment with DU-145 prostate, -18.4% (active); in the experiment with K-562 leukemia it was 14.3%; with MALME-3M melanoma, 9.81% (active); with MDA-MB-231 breast, 5.31% (active). Moreover, the growth in the experiment with RXF 393 renal was -58.1% (active); in the experiment with SF-268 CNS, 23.2%; in the experiment with SF-295 CNS, 8.01% (active); in the experiment with SF-539 CNS, 21.3%; in the experiment with UACC-257 melanoma, 20.5%; with M14 melanoma, -4.2% (active).
Take `COc1ccc(-c2nn(-c3ccc(S(C)(=O)=O)cc3)cc2/C=N/O)cc1`: the growth in the experiment with NCI-H226 lung was 94.7%; with NCI-H322M lung, 108%; in the experiment with HOP-62 NSCLC, 109%; with NCI-H460 lung, 102%; in the experiment on HOP-92 NSCLC it was 98.8%; with NCI-H522 lung, 100%. In addition, the growth was 105% with A549/ATCC NSCLC; 105% with 786-0 renal; 119% with COLO 205 colon; 107% in the experiment with DU-145 prostate; 107% in the experiment on K-562 leukemia; 103% with MALME-3M melanoma. The growth in the experiment on MDA-MB-231 breast is 96.7%; in the experiment on RXF 393 renal it was 103%; in the experiment with SF-268 CNS, 108%; in the experiment on SF-295 CNS it was 106%; in the experiment on SF-539 CNS, 92.1%; in the experiment on UACC-257 melanoma it was 104%. The growth in the experiment with M14 melanoma is 109%.
